Experiment [1] can be described thus: qHTS of pediatric cancer cell lines to identify multiple opportunities for drug repurposing: Primary screen for A673 cells (AID 1347092). Note: nearly all actives have a fitted effect of over 45% in size. Note: potency is the fitted concentration of half-maximal effect. Particulars: A673 Ewing sarcoma viability, CellTiter-Glo ATP luminescence, 48 h; series mostly up to 46 µM. The gist of the method:
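48 h compound exposure, A673, 500-1,000 cells/well, 37 degrees C/5% CO2. MIPE: 11-point, 0.78 nM-46 µM; NPC: 8-point, 0.59 nM-46 µM (final). Readout CellTiter-Glo luminescence after 15 min RT.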
(qHTS replaces the single test concentration by a dilution series.)

A short description of experiment [2]: qHTS of pediatric cancer cell lines to identify multiple opportunities for drug repurposing: Primary screen for U-2 OS cells (AID 1347096). Note: nearly all actives have a fitted effect of over 50% in size. Note: potency is the fitted concentration of half-maximal effect. Conditions: U-2 OS viability, CellTiter-Glo luminescence, 48 h; series mostly up to 46 µM. The gist of the method:
(§1)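 Cells (500-1,000/well) in growth media were settled 5 h at 37 degrees C, then given compounds for 48 h. Viability was read as CellTiter-Glo luminescence. Primary runs used MIPE at 11 points (0.78 nM-46 µM) and NPC at 8 points (0.59 nM-46 µM); follow-ups used 11 points.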

Experiment [3] is described as follows: qHTS of pediatric cancer cell lines to identify multiple opportunities for drug repurposing: Primary screen for NB1643 cells (AID 1347099). Note: nearly all actives have a fitted effect of over 50% in size. Note: potency is the fitted concentration of half-maximal effect. Conditions: NB1643 neuroblastoma viability, CellTiter-Glo luminescence, 48 h; series mostly up to 46 µM. In short, it runs like this:
(§2)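 Luminescence from CellTiter-Glo served as readout of metabolically active cells after 48 h compound exposure. Titrations: MIPE 11-point, from 0.78 nM; NPC 8-point, from 0.59 nM (final). Concentration-response curves came straight from the primary screen.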

Experiment [4] can be described thus: qHTS of pediatric cancer cell lines to identify multiple opportunities for drug repurposing: Primary screen for BT-12 cells (AID 1347101). Note: nearly all actives have a fitted effect of over 25% in size. Note: potency is the fitted concentration of half-maximal effect. Conditions: BT-12 viability, CellTiter-Glo luminescence, 48 h; series mostly up to 57.3 µM. In short, it runs like this: (§3)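 Cells (500-1,000/well) rested 5 h, then received compounds for 48 h; metabolically active cells were measured by CellTiter-Glo luminescence. Final concentrations spanned up to 46 µM (MIPE, 11-point) or 0.59 nM-46 µM (NPC, 8-point) in primary screens, 11-point in follow-ups.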

Experiment [5] can be described thus: qHTS of pediatric cancer cell lines to identify multiple opportunities for drug repurposing: Primary screen for Rh18 cells (AID 1347102). Note: nearly all actives have a fitted effect of over 65% in size. Note: potency is the fitted concentration of half-maximal effect. Conditions: Rh18 rhabdomyosarcoma viability, CellTiter-Glo luminescence, 48 h; series mostly up to 46 µM. The gist of the method: as §1
Experiment [6] is described as follows: qHTS of pediatric cancer cell lines to identify multiple opportunities for drug repurposing: Primary screen for MG 63 (6-TG R) cells (AID 1347105). Note: nearly all actives have a fitted effect of over 50% in size. Note: potency is the fitted concentration of half-maximal effect. Particulars: MG 63 (6-TG R) viability, CellTiter-Glo, 48 h; series mostly up to 46 µM. In short, it runs like this:
as §2

A short description of experiment [7]: qHTS of pediatric cancer cell lines to identify multiple opportunities for drug repurposing: Primary screen for control Hh wild type fibroblast cells (AID 1347106).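 Note: a drop in luminescence marks cytotoxicity and a rise apparent proliferation; nearly all actives have a fitted effect of over 55% in size.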 Conditions: Hh wild-type fibroblast viability, CellTiter-Glo luminescence, 48 h; series mostly up to 46 µM. In short, it runs like this:
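Viability after 48 h compound treatment at 37C, 500-1,000 cells/well, read as ATP luminescence with CellTiter-Glo. Primary screens used 11-point (MIPE, 0.78 nM-46 µM) or 8-point (NPC, 0.59 nM-46 µM) final concentrations; follow-up screens used 11-point dilutions.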

Experiment [8] is described as follows: qHTS of pediatric cancer cell lines to identify multiple opportunities for drug repurposing: Primary screen for Rh30 cells (AID 1347107). Note: nearly all actives have a fitted effect of over 75% in size. Particulars: Rh30 rhabdomyosarcoma viability, CellTiter-Glo luminescence, 48 h; series mostly up to 46 µM. In short, it runs like this:
as §1

The nature of experiment [9]: qHTS of pediatric cancer cell lines to identify multiple opportunities for drug repurposing: Primary screen for SJ-GBM2 cells (AID 1347091). Note: potency is the fitted concentration of half-maximal effect. Particulars: SJ-GBM2 viability, CellTiter-Glo luminescence, 48 h; series mostly up to 46 µM. In short, it runs like this:
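Eight- or eleven-point concentration series, 48 h treatment at 37 degrees C in growth media; readout CellTiter-Glo luminescence. Potency and efficacy were taken from the concentration-response curves.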

Experiment [10] in a line: qHTS of pediatric cancer cell lines to identify multiple opportunities for drug repurposing: Primary screen for SK-N-MC cells (AID 1347093). Note: potency is the fitted concentration of half-maximal effect. Particulars: SK-N-MC viability, CellTiter-Glo luminescence, 48 h; series mostly up to 46 µM. The gist of the method: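 Metabolically active cells were quantified by ATP-dependent luminescence (CellTiter-Glo, 15 min at room temperature) following 48 h treatment. Cells had been plated at 500-1,000 per well and settled for 5 h beforehand.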

Experiment [11] in a line: qHTS of pediatric cancer cell lines to identify multiple opportunities for drug repurposing: Primary screen for BT-37 cells (AID 1347094). Note: potency is the fitted concentration of half-maximal effect. Particulars: BT-37 viability, CellTiter-Glo luminescence, 48 h; series mostly up to 57.3 µM. The gist of the method: as §2
Experiment [12] is described as follows: qHTS of pediatric cancer cell lines to identify multiple opportunities for drug repurposing: Primary screen for NB-EBc1 cells (AID 1347095). Note: potency is the fitted concentration of half-maximal effect. Particulars: NB-EBc1 neuroblastoma viability, CellTiter-Glo luminescence, 48 h; series mostly up to 46 µM. The gist of the method: as §2
Experiment [13] is described as follows: qHTS of pediatric cancer cell lines to identify multiple opportunities for drug repurposing: Primary screen for LAN-5 cells (AID 1347100). Note: potency is the fitted concentration of half-maximal effect. Conditions: LAN-5 neuroblastoma viability, CellTiter-Glo luminescence, 48 h; series mostly up to 46 µM. The gist of the method: as §1
Experiment [14] is described as follows: qHTS of pediatric cancer cell lines to identify multiple opportunities for drug repurposing: Primary screen for OHS-50 cells (AID 1347103). Note: nearly all actives have a fitted effect of over 40% in size. Note: potency is the fitted concentration of half-maximal effect. Particulars: OHS-50 osteosarcoma viability, CellTiter-Glo luminescence, 48 h; series mostly up to 57.3 µM. In short, it runs like this: as §3
A short description of experiment [15]: qHTS of pediatric cancer cell lines to identify multiple opportunities for drug repurposing: Confirmatory screen for NB1643 cells (AID 1347109). Note: nearly all actives have a fitted effect of over 45% in size. Note: potency is the fitted concentration of half-maximal effect. Conditions: NB1643 neuroblastoma cell viability; series mostly up to 45.9 µM. The gist of the method: as §1
Experiment [16] is described as follows: qHTS of pediatric cancer cell lines to identify multiple opportunities for drug repurposing: Primary screen for Saos-2 cells (AID 1347097). Note: nearly all actives have a fitted effect of over 40% in size. Note: potency is the fitted concentration of half-maximal effect. Conditions: Saos-2 viability, CellTiter-Glo ATP luminescence, 48 h; series mostly up to 46 µM. In short, it runs like this:
as §2

Experiment [17] can be described thus: qHTS of pediatric cancer cell lines to identify multiple opportunities for drug repurposing: Primary screen for RD cells (AID 1347104). Note: nearly all actives have a fitted effect of over 55% in size. Note: potency is the fitted concentration of half-maximal effect. Particulars: RD rhabdomyosarcoma viability, CellTiter-Glo luminescence, 48 h; series mostly up to 46 µM. The gist of the method: as §2
Experiment [18] in a line: qHTS of pediatric cancer cell lines to identify multiple opportunities for drug repurposing: Primary screen for Rh41 cells (AID 1347108).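 Note: luminescence drop marks cytotoxic hits; nearly all actives have a fitted effect of over 70% in size.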 Conditions: Rh41 rhabdomyosarcoma viability, CellTiter-Glo luminescence, 48 h; series mostly up to 46 µM. The gist of the method:
as §2

Experiment [19] can be described thus: qHTS of pediatric cancer cell lines to identify multiple opportunities for drug repurposing: Primary screen for SK-N-SH cells (AID 1347098). Note: nearly all actives have a fitted effect of over 65% in size. Note: potency is the fitted concentration of half-maximal effect. Particulars: SK-N-SH viability, CellTiter-Glo luminescence, 48 h; series mostly up to 57 µM. In short, it runs like this: as §3
Experiment [20] can be described thus: qHTS of pediatric cancer cell lines to identify multiple opportunities for drug repurposing: Confirmatory screen for A673 cells (AID 1347110).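 Note: cells exposed to compound for 48 h before the viability read; nearly all actives have a fitted effect of over 65% in size.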 Conditions: A673 Ewing sarcoma cell viability; series mostly up to 45.9 µM. In short, it runs like this:
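Concentration-response curves came straight from titrations: 11 points (0.78 nM to 46 µM) for MIPE and several concentrations (0.59 nM to 46 µM) for NPC in primary, 11 points in follow-up. Readout: ATP luminescence at 48 h.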

These results are taken from PubChem BioAssay (NCATS).

Where “and” joins values, the source holds several entries; their conditions need not be identical. Equal entries are not always repeated. Records with an inconclusive call do not appear. Calls of active or inactive are those of the source. Calls come from the whole dose curve; as a rule, active = well fitted curve in the direction sought with a large enough effect; inconclusive = small, poorly fitted or top-dose-only effect, or another doubt; inactive = no such curve, though single readings can be large; an effect the other way counts as inactive or inconclusive.

With `Clc1ccc(COC(Cn2ccnc2)c2ccc(Cl)cc2Cl)cc1` (configuration not stated), the Potency in experiment [1] was 23.5 µM (active); in experiment [3], 26.6 µM (active); in [4], 15.5 µM (active). The Potency entry in experiment [2], in experiment [5], in experiment [6], in [7] and in experiment [8] was “inactive” each time.
In the case of `C[C@@H]1[C@@H](CC(C[C@H]2O[C@@H]3O[C@]4(C)CC[C@@H]5[C@H](C)CC[C@@H]([C@H]2C)[C@@]35OO4)C[S+](=O)([O-])c2ccc(COC(=O)N(C)C)cc2)O[C@@H]2O[C@]3(C)CC[C@H]4[C@H](C)CC[C@@H]1[C@@]24OO3` (some centres not stated), the Potency in [9] is 0.469 µM (active); in experiment [10], 0.372 µM (active); in experiment [11], 0.485 µM (active); in experiment [12] it was 0.418 µM (active); in [3] it was 1.05 µM (active); in experiment [13] it was 0.662 µM (active). The Potency in [4] was 0.344 µM (active); in [5], 1.66 µM (active); in experiment [14] it was 0.306 µM (active); in experiment [15], 0.414 µM (active). Also, the Potency result in experiment [2], in [7] and in [8] was “inactive” throughout.
As to `CC(C)(C)CC(C)(C)c1ccc(O)cc1`, the Potency in [9] was 21.7 µM (active); in experiment [10], 27.3 µM (active); in [12], 30.6 µM (active); in experiment [16], 30.6 µM (active) and 21.1 µM (active); in [14], 25.2 µM (active) and 15.5 µM (active). Also, the Potency result in experiment [3], in [5], in experiment [17], in [7] and in experiment [8] was “inactive” in each case.
As for `CO[C@]12CC[C@@]3(C[C@@H]1[C@](C)(O)C(C)(C)C)[C@@H]1Cc4ccc(O)c5c4[C@@]3(CCN1CC1CC1)[C@H]2O5`, the Potency was 48.1 µM (active) in [1]; 30.3 µM (active) in experiment [10]; 39.6 µM (active) in [11]; 38.2 µM (active) in experiment [2]; 25 µM (active) in experiment [14]; 30.3 µM (active) in experiment [6].
Turning to `Oc1ccc(Cl)cc1Cc1ccccc1`, the Potency was 12.3 µM (active) in experiment [9]; 49.1 µM (active) in [1]; 24.6 µM (active) and 23.7 µM (active) in experiment [16]; 25.6 µM (active) in experiment [14]. The Potency entry in experiment [2], in [3], in [4], in [5], in experiment [7] and in [8] was “inactive” throughout. For the same compound, the Potency entry in experiment [18] is “inactive”.
In the case of `CCC(=O)C(CC(C)N(C)C)(c1ccccc1)c1ccccc1` (configuration not stated), the Potency entry in experiment [9], in experiment [12], in [2], in [3], in [13] and in [5] was “inactive” in each case. The Potency entry in experiment [7] and in [8] was “inactive” throughout. Further, in experiment [14], the Potency is 22.5 µM (active).
Consider `C=C1C[C@@H]2[C@H](CC[C@]3(C)C(=O)CC[C@@H]23)[C@@]2(C)C=CC(=O)C=C12`, for which the Potency entry in experiment [9], in experiment [12], in experiment [2], in experiment [19], in [3] and in [13] was “inactive” throughout. Also, the Potency result in experiment [5], in experiment [17], in experiment [6], in [7], in experiment [8] and in experiment [18] was “inactive” each time.
Consider `O=C(O)C(=O)c1cn(Cc2ccccc2)c2ccc(-c3ccc(OC(F)(F)F)cc3)cc12`, for which the Potency entry in [1], in experiment [11], in experiment [2], in experiment [13], in [4] and in experiment [5] was “inactive” throughout. Also, the Potency result in experiment [6], in experiment [7] and in experiment [8] was “inactive” in each case. In addition, the Potency in experiment [16] and in [3] was 23.5 µM (active) each time.
For the compound `COc1ccc(Cc2nccc3cc(OC)c(OC)cc23)cc1OC`, the Potency entry in [2], in experiment [19], in [3], in [5], in experiment [6] and in [7] was “inactive” throughout. Besides, the Potency result in experiment [8] was “inactive”.
Turning to `Clc1ccc(CCC(Cn2ccnc2)Sc2c(Cl)cccc2Cl)cc1` (configuration not stated), the Potency entry in [9], in [5], in [6], in experiment [7] and in [8] was “inactive” each time. For the same compound, the Potency is 23.5 µM (active) in experiment [1]; 23.5 µM (active) in experiment [10]; 21.1 µM (active) in experiment [12]; 20.9 µM (active) in experiment [13]; 27.6 µM (active) in [14]; 37.2 µM (active) in [17].
As to `O=P1(NCCCl)OCCCN1CCCl` (configuration not stated), the Potency entry in [10], in experiment [11], in experiment [12], in [2], in experiment [16] and in [19] was “inactive” throughout. The Potency entry in experiment [3], in experiment [13], in [4], in [5], in experiment [14] and in experiment [17] was “inactive” each time. Moreover, the Potency result in [6], in experiment [7], in experiment [8], in experiment [15] and in experiment [20] was “inactive” each time.
With `CC1=C2C[C@@H]3[C@@H](CC=C4C[C@@H](O)CC[C@@]43C)[C@@H]2CC[C@]12O[C@H]1C[C@H](C)CN[C@H]1[C@H]2C`, the Potency result in experiment [10], in experiment [11], in [2], in experiment [16], in [3] and in [13] was “inactive” in each case. For the same compound, the Potency entry in [5], in experiment [17], in [6] and in [7] was “inactive” in each case. For the same compound, the figures for the Potency in [19] and in experiment [14] were 6.07 µM (active) and 30.6 µM (active), respectively.
